Test results reported in PubChem BioAssay (NCATS).
Results filed as inconclusive are left out. Entries that show only a call come without a potency. Active and inactive are the calls of the source. Unless noted, calls follow the shape of the dose curve; as a rule, active = well fitted curve in the direction sought with a large enough effect; inconclusive = small, poorly fitted or top-dose-only effect, or another doubt; inactive = no such curve, though single readings can be large; an effect the other way counts as inactive or inconclusive.

Experiments:
[1] = molecular target: DNA repair nuclease/redox regulator APEX1 (Homo sapiens) (UniProt P27695); assay: qHTS Validation Assay for Inhibitors of the Human Apurinic/apyrimidinic Endonuclease 1 (APE1) (AID 1705;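 also: TAMRA fluorescence gain over two minutes as APE1 cuts a quenched THF abasic duplex; series mostly up to about 57 µM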)
DNA repair nuclease/redox regulator APEX1 (Homo sapiens), sequence (P27695 whole entry, looked up): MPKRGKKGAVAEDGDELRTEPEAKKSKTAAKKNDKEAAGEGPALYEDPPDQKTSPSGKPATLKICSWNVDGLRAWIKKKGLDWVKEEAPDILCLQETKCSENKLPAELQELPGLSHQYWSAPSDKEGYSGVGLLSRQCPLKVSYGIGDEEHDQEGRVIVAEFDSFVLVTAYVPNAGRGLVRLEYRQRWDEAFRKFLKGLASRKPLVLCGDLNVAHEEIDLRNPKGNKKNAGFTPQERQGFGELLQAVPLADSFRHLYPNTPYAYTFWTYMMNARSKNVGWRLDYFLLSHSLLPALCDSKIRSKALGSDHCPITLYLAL
Outline: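 Substrate: 50 nM final fluorophore/quencher THF-abasic duplex. Enzyme preincubated with compounds 15 min, RT. Progress derived from fluorescence difference, third minus first kinetic read.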

[2] = Counterscreen for APE1 Inhibitors: Fluorescent Dye Displacement Validation Assay (AID 1707)
Outline: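 Endpoint fluorescence read at 480 nm excitation / 540 nm emission; DNA-binding compounds lower signal by displacing 250 nM Thiazole Orange from 50 nM dsDNA containing a tetrahydrofuran abasic site, Tris-HCl pH7.5 buffer with NaCl and MgCl2.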

[3] = molecular target: Endonuclease 4 (Escherichia coli (strain K12)) (UniProt P0A6C1); assay: Counterscreen for APE1 Inhibitors: qHTS Validation Assay for Inhibitors of Endonuclease IV (AID 1708)
Outline: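 Conditions: 2 nM enzyme, 50 nM TAMRA/BHQ-2 substrate, pH 7.5 Tris buffer with 2 mM MgCl2, RT. Compound preincubation 15 min; readout three fluorescence reads 60 s apart, third-minus-first.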

[4] = qHTS for differential inhibitors of proliferation of Plasmodium falciparum line 7G8 (AID 1815);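 also: parasite growth measured after three days of incubation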; also: potency is read from the fitted curve at half-maximal effect
[5] = qHTS for differential inhibitors of proliferation of Plasmodium falciparum line GB4 (AID 1816); conditions: Potency: Plasmodium falciparum GB4 proliferation inhibition;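 also: parasite growth measured after 72 h incubation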; also: potency is read from the fitted curve at half-maximal effect
[6] = qHTS for differential inhibitors of proliferation of Plasmodium falciparum line 3D7 (AID 1876); also: potency is read from the fitted curve at half-maximal effect
[7] = qHTS for differential inhibitors of proliferation of Plasmodium falciparum line D10 (AID 1877);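 also: parasites grown with compound for 72 h before DNA staining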; also: potency is read from the fitted curve at half-maximal effect
[8] = qHTS for differential inhibitors of proliferation of Plasmodium falciparum line Dd2 (AID 1882); conditions: Potency: Plasmodium falciparum Dd2 proliferation inhibition; also: series mostly up to about 29 µM; nearly all actives have a fitted effect of over 65% in size
Outline: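 SYBR Green DNA fluorescence (ex 485, em 535 nm) after overnight lysis quantifies parasite growth; compound exposure lasted 72 h at 37 C on infected red cells at 2.5% hematocrit, 0.3% parasitemia (final). Artemisinin 0.29 uM and vehicle wells define normalization.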

[9] = qHTS for differential inhibitors of proliferation of Plasmodium falciparum line W2 (AID 1883); conditions: Potency: Plasmodium falciparum W2 proliferation inhibition;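 also: parasites grown with compound for 72 h before lysis and staining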; also: potency is read from the fitted curve at half-maximal effect
[10] = qHTS for differential inhibitors of proliferation of Plasmodium falciparum line HB3 (AID 1886); conditions: Potency: Plasmodium falciparum HB3 proliferation inhibition;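 also: parasites grown with compound for 72 h before SYBR Green readout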; also: potency is read from the fitted curve at half-maximal effect
[11] = qHTS Assay for Modulators of Human Peripheral Myelin Protein 22 (PMP22) Expression/Activity (AID 1967; active = well fitted curve in the direction sought with a large enough effect in the signal ratio; the % refers to the signal ratio)
Outline: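 Engineered MSC80 cells, Pmp22-promoter green and EF-alpha red luciferase reporters; 24h compound treatment at 37 °C. Concentration-response fits on green, red and ratio signals, each overlap-corrected, with %Activity normalized to untreated wells.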

[12] = molecular target: ATP-dependent DNA helicase Q1 (Homo sapiens) (UniProt P46063); assay: qHTS Validation Assay for Inhibitors of RecQ-Like Dna Helicase 1 (RECQ1) (AID 2353)
ATP-dependent DNA helicase Q1 (Homo sapiens), sequence (P46063 whole entry, looked up): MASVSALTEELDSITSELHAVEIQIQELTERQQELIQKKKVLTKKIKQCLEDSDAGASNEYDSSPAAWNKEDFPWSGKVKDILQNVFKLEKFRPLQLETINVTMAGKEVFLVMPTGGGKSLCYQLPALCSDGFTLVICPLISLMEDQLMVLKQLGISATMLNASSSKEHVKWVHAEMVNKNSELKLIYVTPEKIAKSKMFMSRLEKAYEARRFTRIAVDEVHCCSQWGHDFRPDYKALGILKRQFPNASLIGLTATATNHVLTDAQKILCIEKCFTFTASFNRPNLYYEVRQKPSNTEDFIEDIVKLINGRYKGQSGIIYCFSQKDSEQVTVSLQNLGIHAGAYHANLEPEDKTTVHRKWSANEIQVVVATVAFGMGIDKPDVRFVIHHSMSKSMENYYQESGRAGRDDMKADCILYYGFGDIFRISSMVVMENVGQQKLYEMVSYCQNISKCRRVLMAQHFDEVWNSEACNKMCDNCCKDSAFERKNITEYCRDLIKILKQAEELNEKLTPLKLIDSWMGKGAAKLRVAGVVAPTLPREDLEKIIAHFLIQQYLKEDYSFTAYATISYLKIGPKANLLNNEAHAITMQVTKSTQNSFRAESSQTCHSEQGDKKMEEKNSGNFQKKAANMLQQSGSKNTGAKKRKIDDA
Outline: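 RECQ1T1 50 nM; forked duplex (20 bp + 30-nt ss tails) 200 nM, ATP 2 mM final; pH 8.0, 2 mM MgCl2, 2.5 ug/ml poly(dI-dC); 15 min compound preincubation; discontinuous kinetic read over 2 h at RT.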

[13] = High Content Imaging Cell-Based qHTS for Inhibitors of the mTORC1 Signaling Pathway in MEF (Tsc2-/-, p53-/-) Cells (AID 2666);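 also: percent of cells scored positive for phospho-rpS6 Ser235/236 immunostaining by imaging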; also: potency is read from the fitted curve at half-maximal effect
Outline: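 MEF Tsc2-/- p53-/- (empty vector), DMEM/10% FBS; cpd 24 h 37 °C; PFA fix, Alexa-488 p-rpS6 S235/236 Ab, Hoechst; imaged; rapamycin-defined inhibition; % positive cells/well.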

[14] = High Content Imaging Cell-Based qHTS for Inhibitors of the mTORC1 Signaling Pathway in MEF Cells (AID 2667);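 also: Tsc2-/- p53-/- MEFs stably re-expressing wild-type Tsc2 exposed 24 h; series mostly up to about 38 µM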
Outline: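 Read-out is the share of phospho-rpS6-positive cells per well, from Hoechst-normalized Alexa-488 Ser235/236 staining imaged on IN Cell. Cells: WT Tsc2-expressing Tsc2-/-, p53-/- MEFs exposed to compound for 24 hrs.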

[15] = Cytometry Cell-Based qHTS for Inhibitors of the mTORC1 Signaling Pathway in MEF cells (AID 2668); also: potency is read from the fitted curve at half-maximal effect
Outline: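 In MEFs grown in DMEM + 10% FBS, a 24 hrs compound exposure preceded imaging of phospho-rpS6 Ser235/236 by laser-scanning cytometry.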

[16] = molecular target: DNA polymerase III PolC-type (Bacillus subtilis (strain 168)) (UniProt P13267); assay: qHTS Validation Assay for the Inhibitors of DNA Replication in Gram-Positive Bacteria (AID 485295);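 also: reconstituted holoenzyme with PolC plus beta clamp SSB and primase; PicoGreen fluorescence of double-stranded DNA made on primed circular M13 template; series mostly up to about 57 µM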
DNA polymerase III PolC-type (Bacillus subtilis (strain 168)), sequence (P13267 whole entry, looked up): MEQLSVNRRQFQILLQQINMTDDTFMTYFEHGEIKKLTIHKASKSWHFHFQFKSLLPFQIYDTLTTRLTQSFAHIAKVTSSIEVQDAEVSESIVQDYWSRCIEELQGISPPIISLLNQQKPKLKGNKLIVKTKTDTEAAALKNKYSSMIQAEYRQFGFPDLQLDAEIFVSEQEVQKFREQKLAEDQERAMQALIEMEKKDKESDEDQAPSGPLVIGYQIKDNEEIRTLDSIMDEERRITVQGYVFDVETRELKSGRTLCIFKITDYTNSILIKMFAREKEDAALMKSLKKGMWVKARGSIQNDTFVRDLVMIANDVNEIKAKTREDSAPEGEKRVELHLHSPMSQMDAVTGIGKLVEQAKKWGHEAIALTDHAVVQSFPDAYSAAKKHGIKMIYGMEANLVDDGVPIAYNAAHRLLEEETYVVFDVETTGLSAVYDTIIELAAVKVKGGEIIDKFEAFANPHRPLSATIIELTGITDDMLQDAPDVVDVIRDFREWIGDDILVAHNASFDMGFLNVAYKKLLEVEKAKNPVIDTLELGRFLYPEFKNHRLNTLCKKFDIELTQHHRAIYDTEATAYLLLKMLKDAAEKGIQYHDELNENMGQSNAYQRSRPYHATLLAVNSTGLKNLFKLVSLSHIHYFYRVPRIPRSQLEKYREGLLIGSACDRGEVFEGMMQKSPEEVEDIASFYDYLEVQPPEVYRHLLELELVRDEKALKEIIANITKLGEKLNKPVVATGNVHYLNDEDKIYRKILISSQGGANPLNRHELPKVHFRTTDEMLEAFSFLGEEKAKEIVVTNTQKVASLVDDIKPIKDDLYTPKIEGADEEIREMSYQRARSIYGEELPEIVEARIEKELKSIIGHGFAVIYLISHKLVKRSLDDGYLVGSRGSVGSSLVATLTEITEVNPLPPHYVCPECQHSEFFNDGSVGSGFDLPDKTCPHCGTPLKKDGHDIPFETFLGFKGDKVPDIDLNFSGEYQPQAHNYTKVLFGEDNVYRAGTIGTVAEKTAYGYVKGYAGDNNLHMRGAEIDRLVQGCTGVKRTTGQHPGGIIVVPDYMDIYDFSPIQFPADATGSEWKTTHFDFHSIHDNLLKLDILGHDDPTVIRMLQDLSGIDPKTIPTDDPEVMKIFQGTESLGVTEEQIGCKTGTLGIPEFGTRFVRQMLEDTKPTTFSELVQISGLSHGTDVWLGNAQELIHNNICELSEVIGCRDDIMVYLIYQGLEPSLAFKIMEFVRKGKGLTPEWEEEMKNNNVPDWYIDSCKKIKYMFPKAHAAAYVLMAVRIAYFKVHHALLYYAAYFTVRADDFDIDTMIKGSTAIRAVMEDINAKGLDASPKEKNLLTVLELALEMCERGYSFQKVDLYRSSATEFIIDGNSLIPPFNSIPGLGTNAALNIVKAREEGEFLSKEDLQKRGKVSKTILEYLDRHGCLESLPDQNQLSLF
Outline: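 Inhibition of DNA synthesis by the reconstituted PolC holoenzyme, monitored through PicoGreen staining of dsDNA formed from ssM13Gori, dNTPs and NTPs, with compound preincubation and room-temperature reaction.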

[17] = molecular target: Tumor susceptibility gene 101 protein (Homo sapiens) (UniProt Q99816); assay: qHTS Validation Assay for Iinhibitors of HIV-1 Budding by Blocking the Interaction of PTAP/TSG101 (AID 485342; calls by dose curve)
Tumor susceptibility gene 101 protein (Homo sapiens), sequence (Q99816 whole entry, looked up, the tested form may be a part): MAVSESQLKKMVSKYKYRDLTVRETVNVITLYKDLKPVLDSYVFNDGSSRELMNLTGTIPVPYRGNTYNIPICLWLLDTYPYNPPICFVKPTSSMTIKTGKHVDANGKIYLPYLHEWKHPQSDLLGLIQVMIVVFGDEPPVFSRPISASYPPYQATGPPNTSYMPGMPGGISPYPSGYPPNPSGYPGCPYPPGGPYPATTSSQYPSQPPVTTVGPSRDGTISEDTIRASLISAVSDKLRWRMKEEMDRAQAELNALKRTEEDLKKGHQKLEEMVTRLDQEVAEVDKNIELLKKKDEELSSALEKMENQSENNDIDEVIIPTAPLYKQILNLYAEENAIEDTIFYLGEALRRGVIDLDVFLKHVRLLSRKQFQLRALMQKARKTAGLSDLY
Outline: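 Compound wells held the Tsg101 binding domain (10 uM) and a FITC-conjugated PTAP peptide (50 nM) in buffer at pH 7.5 containing 0.15 M NaCl and 0.01% Tween 20; polarization was recorded after 20 min, r.t.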

[18] = Cytometric Cell-Based qHTS for Inhibitors of the mTORC1 Signaling Pathway in MEF (Tsc2-/-, p53-/-) Cells (AID 2660);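 also: Tsc2 and p53 null MEFs carrying empty vector with compound for 24 h; percent of cells above a phospho-rpS6 to PI ratio cutoff in each well; series mostly up to about 38 µM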
Outline: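 Cells are plated, treated with compound for 24 hrs at 37 degree Celsius, then fixed, blocked and immunostained for phospho-rpS6 Ser235/236. Propidium iodide counterstain follows. Per-well % positive cells is derived from the PI-normalized phospho-S6 signal.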

[19] = molecular target: RecQ-like DNA helicase BLM (Homo sapiens) (UniProt P54132); assay: qHTS Validation Assay for Inhibitors of Bloom's syndrome helicase (BLM) (AID 2364)
RecQ-like DNA helicase BLM (Homo sapiens), sequence (P54132 whole entry, looked up): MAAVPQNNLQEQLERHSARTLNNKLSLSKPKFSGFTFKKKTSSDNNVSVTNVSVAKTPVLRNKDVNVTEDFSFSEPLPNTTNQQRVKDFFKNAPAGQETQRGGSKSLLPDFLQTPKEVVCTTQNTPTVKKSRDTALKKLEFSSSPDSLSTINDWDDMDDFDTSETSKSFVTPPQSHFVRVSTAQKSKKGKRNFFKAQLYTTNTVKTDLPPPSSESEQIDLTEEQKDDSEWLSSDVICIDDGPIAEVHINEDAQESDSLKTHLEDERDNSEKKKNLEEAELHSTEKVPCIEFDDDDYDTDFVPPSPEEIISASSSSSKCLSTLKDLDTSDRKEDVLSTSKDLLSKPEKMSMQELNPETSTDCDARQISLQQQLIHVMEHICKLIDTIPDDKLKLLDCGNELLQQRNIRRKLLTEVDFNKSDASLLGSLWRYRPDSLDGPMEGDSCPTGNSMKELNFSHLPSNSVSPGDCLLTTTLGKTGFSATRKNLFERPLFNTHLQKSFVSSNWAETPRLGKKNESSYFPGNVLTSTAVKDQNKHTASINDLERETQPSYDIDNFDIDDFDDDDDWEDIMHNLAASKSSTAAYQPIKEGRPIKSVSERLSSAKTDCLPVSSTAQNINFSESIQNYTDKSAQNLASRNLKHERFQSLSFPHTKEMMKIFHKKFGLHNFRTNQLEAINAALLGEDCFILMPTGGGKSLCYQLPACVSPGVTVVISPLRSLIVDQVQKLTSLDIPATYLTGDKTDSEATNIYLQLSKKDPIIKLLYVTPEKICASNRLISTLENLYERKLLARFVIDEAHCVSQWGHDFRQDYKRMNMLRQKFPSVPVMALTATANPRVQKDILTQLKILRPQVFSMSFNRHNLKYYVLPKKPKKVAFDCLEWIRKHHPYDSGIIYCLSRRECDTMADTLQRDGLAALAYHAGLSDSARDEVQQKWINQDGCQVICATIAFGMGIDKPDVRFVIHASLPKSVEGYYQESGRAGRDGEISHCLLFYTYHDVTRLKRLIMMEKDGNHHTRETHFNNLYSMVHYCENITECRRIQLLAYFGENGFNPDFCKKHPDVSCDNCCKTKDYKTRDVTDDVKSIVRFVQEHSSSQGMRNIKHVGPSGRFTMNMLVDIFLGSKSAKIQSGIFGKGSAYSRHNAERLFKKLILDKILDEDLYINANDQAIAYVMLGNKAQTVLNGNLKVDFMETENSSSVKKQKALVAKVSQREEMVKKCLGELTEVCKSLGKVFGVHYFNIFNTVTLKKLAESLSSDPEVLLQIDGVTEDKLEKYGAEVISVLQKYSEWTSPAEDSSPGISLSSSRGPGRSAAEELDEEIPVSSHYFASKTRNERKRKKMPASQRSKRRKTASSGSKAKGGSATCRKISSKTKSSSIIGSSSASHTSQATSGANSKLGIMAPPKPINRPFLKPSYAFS
Outline: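 50 nM BLM preincubated 15 min at room temperature with compound in pH 8.0 Tris buffer containing 2.5 ug/ml poly(dI-dC); started with 200 nM TAMRA/BHQ-2 forked duplex and 2 mM ATP (final). Unwinding read as TAMRA fluorescence increase, two reads 2 h apart.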

[20] = qHTS Assay for Identification of Small Molecule Inducers of Hypoxia Response (AID 2120; active = well fitted curve in the direction sought with a large enough effect in the signal ratio, with a control signal flat, not every such curve was filed as active; the % refers to the signal ratio)
Outline: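 Reporter induction read as the CCF4 blue/green (460nm/530nm) emission ratio after 2.5 h dye loading at room temperature. ME-180 HRE-beta-lactamase cells received titrated compounds for 17 h at 37 degrees Celsius; AC50 values derived.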

CC1=C(C(=O)O)N2C(=O)[C@@H](NC(=O)C(N)c3ccccc3)[C@H]2SC1 (some centres not stated)
outcome [1]: inactive
outcome [2]: inactive
outcome [3]: inactive
Potency [4]: inactive
Potency [5]: inactive
Potency [6]: inactive
Potency [7]: inactive
Potency [8]: inactive
Potency [9]: inactive
Potency [10]: inactive
outcome [11]: inactive
outcome [12]: inactive
Potency [13]: inactive
outcome [14]: inactive
Potency [15]: inactive
outcome [16]: inactive
outcome [17]: inactive

COc1cc2ncnc(Nc3cccc(Cl)c3)c2cc1OC
outcome [1]: inactive
outcome [3]: inactive
Potency [4]: 8.91 µM (active)
Potency [5]: 6.31 µM (active)
Potency [6]: 2.51 µM (active)
Potency [7]: 5.62 µM (active)
Potency [9]: 7.94 µM (active)
Potency [10]: 10 µM (active)
outcome [12]: inactive
outcome [18]: inactive
Potency [13]: inactive
outcome [14]: inactive
Potency [15]: inactive
outcome [16]: inactive
outcome [17]: inactive

CC(=O)[C@H]1CC[C@H]2[C@@H]3CCC4=CC(=O)CC[C@]4(C)[C@H]3CC[C@]12C
outcome [1]: inactive
outcome [2]: inactive
outcome [3]: inactive
outcome [12]: inactive
outcome [19]: inactive
outcome [18]: inactive
Potency [13]: inactive
outcome [14]: inactive
Potency [15]: inactive
outcome [16]: inactive
outcome [17]: inactive

CCN(CC)CCn1c(=O)c(Cc2ccc(OC)cc2)nc2ccccc21
outcome [18]: inactive
Potency [13]: inactive
outcome [14]: inactive
Potency [15]: inactive
outcome [16]: inactive
outcome [17]: inactive

CC(=O)Oc1ccccc1C(=O)Nc1ncc([N+](=O)[O-])s1
outcome [20]: inactive

N=C(N)c1ccc(OCCCCCOc2ccc(C(=N)N)cc2)cc1
outcome [20]: inactive

COc1cc2nc(N3CCCN(C)CC3)nc(NC3CCN(Cc4ccccc4)CC3)c2cc1OC
Potency [13]: 2.61 µM (active)
Potency [15]: 6.56 µM (active)
outcome [16]: inactive
outcome [17]: inactive

NC(=O)c1ccc2[nH]ccc2c1
outcome [18]: inactive
Potency [13]: inactive
outcome [14]: inactive
Potency [15]: inactive
outcome [16]: inactive
outcome [17]: inactive

COc1ccc2cc3[n+](cc2c1OC)CCc1cc2c(cc1-3)OCO2
outcome [20]: inactive

Cc1noc(NS(=O)(=O)c2ccc(N)cc2)c1C
outcome [20]: inactive

O=C(O)c1cc(=O)[nH]c(=O)[nH]1
outcome [20]: inactive

O=C(O)C1CCCN(CCC=C(c2ccccc2)c2ccccc2)C1 (configuration not stated)
outcome [1]: inactive
outcome [2]: inactive
outcome [3]: inactive
Potency [4]: inactive
Potency [5]: inactive
Potency [6]: inactive
Potency [7]: inactive
Potency [8]: inactive
Potency [9]: inactive
Potency [10]: inactive
outcome [11]: inactive
outcome [12]: inactive
outcome [19]: inactive
outcome [18]: inactive
Potency [13]: inactive
outcome [14]: inactive
Potency [15]: inactive
outcome [16]: inactive
outcome [17]: inactive

CC(C)NCC(O)c1ccc(NS(C)(=O)=O)cc1 (configuration not stated)
outcome [1]: inactive
outcome [2]: inactive
outcome [3]: inactive
Potency [4]: inactive
Potency [5]: inactive
Potency [6]: inactive
Potency [7]: inactive
Potency [8]: inactive
Potency [10]: inactive
outcome [11]: inactive
outcome [12]: inactive
outcome [18]: inactive
Potency [13]: inactive
outcome [14]: inactive
Potency [15]: inactive
outcome [16]: inactive
outcome [17]: inactive

NC(N)=NC(N)=NCCc1ccccc1
outcome [20]: inactive

CCCCS(=N)(=O)CCC(N)C(=O)O (configuration not stated)
outcome [1]: inactive
outcome [3]: inactive
Potency [5]: inactive
Potency [6]: inactive
Potency [7]: inactive
Potency [8]: inactive
Potency [10]: inactive
outcome [11]: inactive
outcome [12]: inactive
outcome [19]: inactive
outcome [18]: inactive
Potency [13]: inactive
outcome [14]: inactive
Potency [15]: inactive
outcome [16]: inactive
outcome [17]: inactive
